D1 antag = antagonists of human D1 dopamine receptor | HEK293 TREx D1 cells, calcium flux, dopamine EC80; hits give low values | activity change, negative = inhibition, % at 10 µM | 3.2% of 360,000 active | AID 504652; in the data active means activity change below about -30%; further: on the % scale 0 is the no-effect control and ±100 the full control effect
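Calcium flux readout: force-coupled, inducible Hek293 Trex D1 line, cells induced overnight at 30 C with tetracycline, dye-loaded 30–90 min at RT. Antagonism scored against EC80 dopamine challenge given 180 s after compound.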
Glioma ERSR ind = induces the endoplasmic reticulum stress response in human glioma cells | U87-MG GRP78 promoter luciferase reporter, 16 h | 0.02% of 420,000 active | Potency, µM, without a hit: at the top dose activation, hits mostly activators; active means well fitted activation curve with a large enough effect; inconclusive means small, poorly fitted or top-dose-only effect; inactive means no such curve, though single readings can be large or run the other way; further: potency means the concentration at half of the fitted maximal effect; series mostly up to about 76 µM; % of control where 0% means no effect; nearly all actives have a fitted effect of over 35% in size
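Stably transfected U87-MG glioma cells carrying a GRP78-based luciferase sensor; 16 h compound incubation. Luminescence end-point read 10 min after Bright-Glo addition at room temperature.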
D1 PAM = human D1 dopamine receptor positive modulation | P21728 | HEK293 TREx D1 cells, calcium flux, dopamine EC20 potentiation | potentiation, % at 10 µM | 0.036% of 360,000 active | AID 504651; in the data active means potentiation above about 30%; further: 0% is about no effect
TRHR enhancer = allosteric enhancers of human TRH receptor; P34981; TRHR cells, fluo-8 calcium fluorescence, EC20 TRH enhancement; enhancement, % at 2 µM; 0.66% of 360,000 active; in the data active means enhancement above about 30%; further: 0% is about no effect
Target sequence (P34981 whole entry, looked up): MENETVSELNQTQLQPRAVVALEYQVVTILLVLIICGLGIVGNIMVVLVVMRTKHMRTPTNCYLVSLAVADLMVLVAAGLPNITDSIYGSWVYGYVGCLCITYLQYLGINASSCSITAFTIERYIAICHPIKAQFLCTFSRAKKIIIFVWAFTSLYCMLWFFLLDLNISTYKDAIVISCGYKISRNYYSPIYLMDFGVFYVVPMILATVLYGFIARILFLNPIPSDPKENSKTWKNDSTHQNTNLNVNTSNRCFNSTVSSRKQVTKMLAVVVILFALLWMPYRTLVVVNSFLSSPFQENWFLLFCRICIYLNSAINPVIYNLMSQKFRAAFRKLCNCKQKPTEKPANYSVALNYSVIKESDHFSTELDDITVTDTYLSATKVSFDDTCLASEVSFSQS
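TRHR-expressing cells loaded with fluo-8 calcium dye were read kinetically (ex 480/em 530) during compound addition, then stimulated with an EC20 of TRH (10 nM final). Enhancement of the Gq-mediated intracellular calcium response was scored.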
D1 ag = agonists of human D1 dopamine receptor; P21728; HEK293 T-REx D1 cells, calcium flux, agonist mode; activation, % at 2 µM; 1% of 360,000 active; further: 0% is about no effect
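Agonism was scored from calcium flux recorded over 180 s (1 read/s) after pintool compound addition, following a 10-cycle baseline. Cells were inducible force-coupled HEK293 TREx D1, plated overnight at 30 C and loaded with no-wash calcium dye.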
TRHR agonist = agonists of human TRH receptor; P34981; TRHR cells, calcium flux fluo-8, FDSS agonist mode; activation, % at 2 µM; 0.18% of 360,000 active; AID 493084; further: 0% is about no effect
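TRHR-expressing cells, plated overnight in medium with 10% serum, were loaded with fluo-8 calcium dye at room temperature. After a 10 s baseline, library compound was pin-added and calcium release was recorded kinetically (ex 480/em 530) as agonist response.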
* marks the source's active call; other numbers are inactive results; ? = inconclusive; . = not tested or not shown. An excerpt weighted towards active compounds, which were near 4% of everything screened. Unless noted, no stated cut-off is given here; in the data, active means activation above about 30%; inactive means the rest.

SMILES | D1 antag | Glioma ERSR ind | D1 PAM | TRHR enhancer | D1 ag | TRHR agonist
CC(C)CN(CC(C)C)c1ccc(/C=C/c2ccnc3ccccc23)cc1 | . | 0% | . | . | . | .
O=C(NNC(=O)c1ccc(NC(=O)c2ccccc2)cc1)Nc1ccccc1 | -5 | -3% | -3 | -9 | 9 | 1
O=S(=O)(NCc1c(Cl)cccc1Oc1ccccc1)c1ccc(F)cc1 | -34* | -4% | -4 | -6 | 29 | 4
Cc1c(C(=O)NCc2ccccc2CN2CCCC2)oc2ccccc12 | -43* | 0% | -17 | 1 | 0 | 0
CC(=O)N1c2ccc(S(=O)(=O)N3CCC(C(=O)Nc4cccc(C(F)(F)F)c4)CC3)cc2CC1C (stereo unspecified) | -34* | -5% | -4 | -4 | 3 | 1
CCOC(=O)C1=C(O)/C(=C\c2cc(C)n(-c3ccccc3F)c2C)N=C1C | 0 | -3% | -4 | -8 | 4 | 1
CC[Si](CC)(CC)O[C@H]([C@@H](C)COCOC)[C@@H](C)COCc1ccc(OC)cc1 | . | 6% | . | . | . | .
CCOC(=O)CCCCC1=CC2=CC(=O)C(C)(O)C(=O)C2=CO1 (stereo unspecified) | . | -5% | . | . | . | .
COc1ccc(CN2CC(=O)N3[C@H]4c5ccccc5OC[C@@H]4[C@H](c4ccccc4)[C@]3(C)C2=O)cc1 | . | -3% | -4 | 7 | 3 | 1
CCOc1ccc(CCN2C(=O)C(=O)N([C@H](CCCN(C)Cc3ccccc3)CNCc3ccccc3)C[C@@H]2C(C)C)cc1 | -2 | . | -7 | 14 | 41* | -1
O=C(CN1CCCC1)Nc1nc(-c2ccc3c(c2)CCN3C(=O)c2ccccc2F)cs1 | -87* | 3% | -8 | -4 | 8 | 0
O=C1Cc2cc(NS(=O)(=O)c3cc(F)ccc3F)cc3c2N1CCC3 | -60* | -1% | -4 | 10 | 1 | 0
O=C(CSc1nc2ccccc2[nH]1)NC(=O)NCc1ccco1 | -40* | -2% | -9 | -6 | 0 | 0
FC(F)(F)c1cc(Oc2ccccc2)ncc1-c1nnc(-c2ccccc2Cl)o1 | -11 | 3% | -1 | -11 | 12 | 1
CCCSc1ncc(Cl)c(C(=O)Nc2c(C(=O)Nc3ccc(C)cc3)oc3ccccc23)n1 | 0 | . | 0 | 19 | 1 | 0
Cc1cc(C(=O)CSc2ccc(F)cc2)cc(C)c1OC(=S)N(C)C | -19 | -9% | -1 | -9 | 14 | 1
CCC(C)N(C(=O)COc1ccc(-c2nnco2)cc1)C1CCS(=O)(=O)C1 (stereo unspecified) | -54* | -2% | -13 | 4 | 3 | 0
CCc1ccc(NC(=O)c2ccc(S(=O)(=O)NCc3cccnc3)cc2)cc1 | -34* | 4% | . | 11 | 10 | 1
CN(C)CCCN(C(=O)c1ccc([N+](=O)[O-])o1)c1nc2cc3c(cc2s1)OCO3 | -47* | -1% | -2 | 2 | 1 | 1
O=C(COC(=O)c1ccc([N+](=O)[O-])o1)Nc1cccc(S(=O)(=O)N2CCCCC2)c1 | -31* | 4% | -8 | 2 | 9 | 2
NC(=O)N/N=C/c1ccc(-c2ccc([N+](=O)[O-])cc2)o1 | -4 | 1% | -7 | 6 | 20 | -1
Cc1onc(-c2ccccc2Cl)c1C(=O)N1CCN(c2ccc(F)cc2)CC1 | 2 | -3% | -8 | -2 | 3 | 0
CCCc1cc(N2CCN(c3ccc(OC)cc3)CC2)n2cnnc2n1 | -33* | -2% | -2 | 2 | 5 | -1
COC(=O)C1=C[C@@H](C(=O)OC)[C@@H]2C3=C(C(=O)[C@]2(C)NC(=O)c2ccccc2)[C@H](C)[C@@H]2C(=O)NC(=O)[C@@H]2[C@@H]3C1 | . | -5% | . | . | . | .
COc1ccc(CN2CCOc3ccc(C(O)c4cccnc4)cc3C2)c(F)c1 (stereo unspecified) | . | -2% | . | . | . | .
SMILES | D1 antag | Glioma ERSR ind | D1 PAM | TRHR enhancer | D1 ag | TRHR agonist
c1ccc(CNc2nc(N3CCN(Cc4ccccc4)CC3)nc3ccccc23)cc1 | -35* | -7% | -14 | 0 | 8 | 0
NCCSc1c(-c2ccccc2)[nH]c2ccccc12 | -37* | -3% | -3 | 0 | 11 | -3
NC[C@@H]1O[C@H](C23CC4CC(CC(C4)C2)C3)Cc2c1ccc(O)c2O | -78* | -9% | -5 | 3 | 118* | 0
C=CCn1cc(CN2CCC(C(=O)Nc3cccc(-c4cccc(F)c4)c3)CC2)c(C)n1 | -39* | -2% | -8 | 4 | 27 | 4
CCN(C(=O)COC(=O)/C=C/c1ccc(Cl)c(Cl)c1)c1c(N)n(Cc2ccccc2)c(=O)[nH]c1=O | . | -3% | . | . | . | .
O=C(CSc1ccccc1)Nc1ccc2sccc2c1 | 9 | 7% | 0 | -1 | 1 | 0
CCOC(=O)N1CCN(/C=C(\C#N)c2nc3ccccc3s2)CC1 | -8 | 6% | -3 | -10 | 32* | 5
COc1ccccc1C(C)Nc1ccc(S(=O)(=O)N2CCN(C)CC2)cc1[N+](=O)[O-] (stereo unspecified) | -65* | -3% | -8 | -2 | 0 | 0
CCOc1cc(/C=N\NC(=O)c2ccc(NC(=O)CC)cc2)ccc1OC(=O)c1ccccc1 | -57* | -3% | -11 | 4 | 5 | 0
COc1cccc(-c2nc(CS(=O)(=O)CC(=O)NCCc3ccccc3)c(C)o2)c1 | 3 | -3% | 0 | -2 | 15 | 0
Cc1ccc(C(=O)CCC(=O)OC(C)C(=O)NC2CCCCC2C)cc1 (stereo unspecified) | -12 | 6% | 0 | 1 | -1 | -1
CCOc1cc(/C=C2/SC(=S)N(Cc3ccccc3)C2=O)ccc1O | 4 | 4% | 12 | 1 | 23 | 29
CC(=O)Nc1ccc(NC(C)=O)s1 | -34* | 1% | -5 | 1 | 2 | 0
COc1ccc(OC)c(/C=C/c2c3ccccc3cc[n+]2C)c1 | . | -3% | . | . | . | .
Cc1ccc(NC(=O)C2CCN(S(=O)(=O)c3ccc4c(c3)NC(=O)C(C)S4)CC2)c(C)c1 (stereo unspecified) | -40* | -2% | 1 | -5 | 8 | 1
